Experiment [1] can be described thus: qHTS assay to identify small molecule agonists of the vitamin D receptor (VDR) signaling pathway - cell viability counter screen (AID 743224; active = well fitted curve in the direction sought with a large enough effect in the repeat runs; an effect the other way counts as inactive or inconclusive; note: nearly all actives have a fitted effect of over 50% in size; note: potency is the fitted concentration of half-maximal effect; for activity change, negative = cytotoxicity: series mostly up to about 63 µM; % is set by controls: 0 for no effect and ±100 for the full control effect). In outline: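 Counter screen for cytotoxicity: VDR-bla cells at 2,000 cells/well, 16 h compound exposure, then CellTiter-Glo luminescence after the beta-lactamase measurement.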
Experiment [2] in a line: qHTS assay to identify small molecule antagonists of the vitamin D receptor (VDR) signaling pathway - cell viability counter screen (AID 743225; active = well fitted curve in the direction sought with a large enough effect in the repeat runs; an effect the other way counts as inactive or inconclusive; note: % is set by controls: 0 for no effect and ±100 for the full control effect; nearly all actives have a fitted effect of over 50% in size). The gist of the method:
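Cytotoxicity toward the VDR-bla HEK 293T line was scored by ATP-based CellTiter-Glo luminescence, read in the wells already used for the beta-lactamase readout after 16 h compound treatment under 3 nM 1-alpha,25-dihydroxyvitamin D3 stimulation.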

Experiment [3] can be described thus: qHTS assay to identify small molecule agonists of the NFkB signaling pathway (AID 1159509; active = well fitted curve in the direction sought with a large enough effect in the signal ratio in the repeat runs, not every such curve was filed as active; the % refers to the signal ratio; note: series mostly up to about 61 µM; % is set by controls: 0 for no effect and ±100 for the full control effect). In outline: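 Readout: FRET fluorescence, 405 nm excitation, 460/530 nm emission; beta-lactamase expression disrupts FRET. Cells: ME-180 stably carrying NF-kB-driven bla reporter. Compound exposure 5 hr, 37 C, 5% CO2.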
In general terms: In qHTS, concentration-response curves come from the screen itself.

The nature of experiment [4]: qHTS assay to identify small molecule agonists of the NFkB signaling pathway - cell viability counter screen (AID 1159515). Note: series mostly up to about 61 µM; % is set by controls: 0 for no effect and ±100 for the full control effect; nearly all actives have a fitted effect of over 55% in size. The gist of the method:
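Counter screen run alongside the NFkB-bla agonist assay: ME-180 reporter cells exposed to compounds for 5 hr, then lysed with CellTiter-Glo in the same wells. Luminescence, read after 30 min, reflects viable cells.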

Experiment [5] is described as follows: qHTS assay to identify small molecule agonists of the endoplasmic reticulum stress response signaling pathway (AID 1159516; active = well fitted activation curve with a large enough effect in the signal ratio in the repeat runs, not every such curve was filed as active; the % refers to the signal ratio; note: % is set by controls: 0 for no effect and ±100 for the full control effect). The gist of the method: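 For this screen, HeLa cells stably carrying beta-lactamase under the ER stress response element received test compounds, positive controls or DMSO for 5 hr at 37 C; B/G FRET substrate was then added and dual-wavelength emission recorded.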

Experiment [6] can be described thus: qHTS assay to identify small molecule agonists of the endoplasmic reticulum stress response signaling pathway - cell viability counter screen (AID 1159517). Note: series mostly up to about 61 µM; % is set by controls: 0 for no effect and ±100 for the full control effect; nearly all actives have a fitted effect of over 50% in size. In outline:
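Cytotoxicity of test compounds toward ESRE-bla HeLa cells was assessed after 5 hr exposure. The luminescent CellTiter-Glo signal was measured 30 min after reagent addition.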

Experiment [7] in a line: qHTS assay to identify small molecule antagonists of the retinoid-related orphan receptor gamma (ROR-gamma) signaling pathway - cell viability counter screen (AID 1159520; active = well fitted curve in the direction sought with a large enough effect in the repeat runs; an effect the other way counts as inactive or inconclusive; note: % is set by controls: 0 for no effect and ±100 for the full control effect; nearly all actives have a fitted effect of over 50% in size). The gist of the method: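 Tet-on ROR gamma CHO cells (1,000/well) were plated 4 hr, given compounds in DMSO for 2 hr at 37 C, then induced with 1 uM final doxycycline for 16 hr. Viability was read as ATP by CellTiter-Glo luminescence after 30 min.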

Experiment [8] in a line: qHTS assay to identify small molecule agonists of the AP-1 signaling pathway - cell viability counter screen (AID 1159525). Note: nearly all actives have a fitted effect of over 55% in size. In outline: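 Each titration point was normalised to DMSO and tetra n-octyl ammonium bromide controls. The read was Cell Titer Glo luminescence after 30 min at RT, following 5 h compound exposure of ME-180 AP-1-bla cells at 37 °C.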
Experiment [9] can be described thus: qHTS assay to identify small molecule agonists of the AP-1 signaling pathway (AID 1159526). Note: % is set by controls: 0 for no effect and ±100 for the full control effect.
Experiment [10] concerns the target Nuclear receptor ROR-gamma (Homo sapiens) (UniProt P51449). The experiment in a line: qHTS assay to identify small molecule antagonists of the retinoid-related orphan receptor gamma (ROR-gamma) signaling pathway (AID 1159521; active = well fitted curve in the direction sought with a large enough effect in the repeat runs; an effect the other way counts as inactive or inconclusive). The gist of the method:
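Readout: ONE-Glo luciferase luminescence, 30 min at room temperature. System: Tet-on RORγ CHO, RORE-LUC. Sequence: compound 2 h, doxycycline 1 uM final, 16 h at 37 C.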

Results filed as inconclusive are left out. A number with no mark means an inactive call. Active and inactive are the calls of the source. Unless noted, calls come from the whole dose curve.

With `CC(C)(C)c1nnc(NS(=O)(=O)c2ccccc2)s1`, the Potency entry in experiment [1], in [2] and in experiment [8] was “inactive” throughout. Besides, the compound was called inactive in experiment [3], in [4], in [5], in experiment [6], in experiment [7] and in [9].

With `Cc1sccc1Br`, the Potency result in experiment [1], in [2] and in [8] was “inactive” each time. The call in experiment [3], in experiment [4], in [5], in experiment [6], in experiment [7] and in [9] was inactive.

For `CO/N=C(/C(=O)N[C@@H]1C(=O)N2C(C(=O)OCOC(=O)C(C)(C)C)=C(C)CS[C@H]12)c1csc(N)n1`, the Potency result in experiment [2] and in experiment [8] was “inactive” each time. For the same compound, the compound was classed as inactive in [3], in experiment [4], in experiment [5], in experiment [6], in experiment [7] and in experiment [9].

With `COc1ccc2c(c1)c(CC(=O)OCC(=O)O)c(C)n2C(=O)c1ccc(Cl)cc1`, the Potency result in experiment [1], in experiment [2] and in experiment [8] was “inactive” each time. In addition, the compound was classed as inactive in experiment [3], in experiment [4], in experiment [5], in experiment [6], in experiment [7] and in [9].

Regarding `COc1ccc2c(c1)CCCC2=O`, the Potency entry in [1], in experiment [2] and in experiment [8] was “inactive” each time. Also, the call in experiment [3], in experiment [4], in experiment [5], in experiment [6], in experiment [7] and in [9] was inactive.

With `O=C(O)CCCl`, the Potency result in experiment [1], in [2] and in experiment [8] was “inactive” in each case. Moreover, the call in experiment [3], in experiment [4], in experiment [5], in [6], in experiment [7] and in [9] was inactive.

With `CCn1nc(C(=O)O)c(=O)c2cc3c(cc21)OCO3`, the Potency result in [1], in [10] and in experiment [8] was “inactive” in each case. The outcome in experiment [3], in [4], in experiment [5], in experiment [6] and in [9] was inactive.

Take `CN(C)CCCN1c2ccccc2CCc2ccc(Cl)cc21`: the Potency in experiment [1] was 43.6 µM (active). The result in experiment [3], in experiment [4], in experiment [5], in experiment [6] and in [7] was inactive. Further, the Potency entry in [8] was “inactive”.

For the compound `COCCc1ccc(OCC(O)CNC(C)C)cc1` (configuration not stated), the Potency result in experiment [1], in experiment [2] and in experiment [8] was “inactive” each time. Also, the result in [3], in experiment [4], in experiment [5], in experiment [6], in experiment [7] and in experiment [9] was inactive.

With `O=c1[nH]c(=O)n([C@H]2C[C@H](O)[C@@H](CO)O2)cc1I`, the Potency entry in experiment [1], in [10] and in experiment [8] was “inactive” each time. Also, the call in experiment [3], in [4], in experiment [5], in experiment [6] and in [9] was inactive.

For the compound `COc1c(N2C[C@@H]3CCCN[C@@H]3C2)c(F)cc2c(=O)c(C(=O)O)cn(C3CC3)c12`, the outcome in experiment [3], in [4], in experiment [5], in [6] and in [9] was inactive. Further, the Potency result in [10] and in experiment [8] was “inactive” each time.

In the case of `CC/C=C\CCOC(C)=O`, the Potency entry in [1], in [10] and in experiment [8] was “inactive” each time. Besides, the compound was classed as inactive in experiment [3], in experiment [4], in experiment [5], in experiment [6] and in [9].

`C=C1CC[C@H]2C[C@@H]1C2(C)C`: the Potency entry in experiment [1], in experiment [2] and in experiment [8] was “inactive” each time. The call in experiment [3], in [4], in experiment [5], in [6], in experiment [7] and in experiment [9] was inactive.

For the compound `NS(=O)(=O)c1cc2c(cc1Cl)NC(C1CC3C=CC1C3)NS2(=O)=O` (configuration not stated), the Potency entry in [1], in experiment [2] and in experiment [8] was “inactive” throughout. In addition, the call in experiment [3], in experiment [4], in [5], in experiment [6], in experiment [7] and in [9] was inactive.

Consider `NC(CSCC(=O)O)C(=O)O` (configuration not stated), for which the Potency result in [1], in experiment [2] and in experiment [8] was “inactive” throughout. Besides, the outcome in [3], in experiment [4], in experiment [5], in [6], in experiment [7] and in experiment [9] was inactive.

On to `N[C@@H](C(=O)N[C@@H]1C(=O)N2C(C(=O)O)=C(Cl)CS[C@H]12)c1ccccc1`, for which the activity change, negative = cytotoxicity was 12.3% [at 13.2 µM] in experiment [1] and 11.8% [at 6.95 µM] in experiment [6]. Also, the viability change, negative = cytotoxic in [2] was -2.62% [at 6.95 µM]; in experiment [8], 3.61% [at 6.97 µM]. For the same compound, the activation in experiment [3] is -0.195% [at 6.95 µM]; in experiment [5], 4.99% [at 6.95 µM]; in [9] it was 0.719% [at 6.97 µM]. Also, the activity, negative = cytotoxic in experiment [4] was 6.68% [at 6.95 µM]. Besides, the activity, negative = cytotoxicity in experiment [7] was 0.217% [at 8.39 µM].

`N[C@H](C(=O)O)c1ccc(O)cc1`: the Potency entry in [1] and in experiment [2] was “inactive” each time. Also, the compound was classed as inactive in [3], in [4], in [5], in experiment [6] and in experiment [9]. Moreover, the activity, negative = cytotoxicity in [7] is 3.98% [at 19 µM]. Moreover, in experiment [8], the viability change, negative = cytotoxic was 10.2% [at 15.8 µM].

As for `CC(=O)CC(C)(C)C1CCCCC1`, the Potency entry in [1], in experiment [10] and in [8] was “inactive” each time. Besides, the compound was classed as inactive in experiment [3], in experiment [4], in [5], in [6] and in [9].

Turning to `COC(=O)NN`, the Potency result in [1], in experiment [2] and in [8] was “inactive” in each case. The compound was classed as inactive in experiment [3], in [4], in [5], in experiment [6], in [7] and in [9].

`CCOC(=O)Nc1ccc(NCc2ccc(F)cc2)nc1N`: the Potency result in experiment [1], in [2] and in experiment [8] was “inactive” each time. Also, the outcome in experiment [3], in [4], in experiment [5], in experiment [6], in experiment [7] and in experiment [9] was inactive.

As to `CC(C)(C)NCCNC(C)(C)C`, the Potency entry in experiment [1], in experiment [2] and in experiment [8] was “inactive” in each case. Also, the compound was called inactive in experiment [3], in experiment [4], in [5], in experiment [6], in experiment [7] and in experiment [9].

As to `CCN(Cc1ccncc1)C(=O)C(CO)c1ccccc1` (configuration not stated), the Potency entry in experiment [1], in experiment [2] and in experiment [8] was “inactive” each time. Also, the compound was called inactive in experiment [3], in experiment [4], in experiment [5], in [6], in experiment [7] and in experiment [9].

Consider `O=C(O)Cc1ccc(CCNS(=O)(=O)c2ccc(Cl)cc2)cc1`, for which the Potency entry in experiment [1], in experiment [10] and in [8] was “inactive” throughout. In addition, the compound was called inactive in experiment [3], in experiment [4], in [5], in experiment [6] and in experiment [9].

The values above are taken from PubChem BioAssay (Tox21).
